# From PubChem BioAssay
# Where “and” joins values, the source holds several entries; their conditions need not be identical. Equal entries are not always repeated. Results filed as inconclusive are left out. For part of these data: Potency and affinity values are given separately. Calls of active or inactive are those of the source. Unless noted, cut-off not given; nearly all actives show AC50 up to about 26 µM.
# Experiments:
# [1] = polyglutamine-triggered caspase-3 activation inhibitors, cell-based (AID 1583); settings: polyglutamine-induced caspase-3 activation, cell assay; stronger effect = higher value;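 tested at 10 µM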
# [2] = suppressors of polyQ aggregation in yeast, 75Q-TubU reporter (AID 1593); settings: Yeast 75Q polyglutamine aggregation reporter
# [3] = rescue of polyQ-huntingtin neuronal dysfunction in worms, whole organism, C. elegans mechanosensory neurons, N-terminal huntingtin (AID 1599); settings: touch response, stronger effect = higher value
# [4] = inhibitors of mitochondrial cytochrome c release, biochemical, purified mitochondria (AID 1603); settings: stronger effect = lower value;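 further: mouse liver mitochondria challenged with calcium chloride; signal normalized to the plate average as 100%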
# [5] = inhibitors of polyQ protein aggregation (AID 1604); settings: polyglutamine-induced protein aggregation inhibition assay; stronger effect = higher value; tested at 2.5 µM
# [6] = protection against mutant huntingtin cytotoxicity, PC12 cells, LDH release (AID 1610); settings: PC12 mutant huntingtin toxicity, final LDH at 4 uM, stronger effect = lower value
# [7] = enhancers of glutamate uptake in motor neurons, MN-1 cell line (AID 1612); settings: MN-1 motor neuron cells, stronger effect = higher value;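 further: tested at 1 µM final; 0% = mean of DMSO vehicle wells on each plate; positive means more glutamate uptake than control and negative means less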
# [8] = reducers of polyQ inclusions in PC12 cells, cell-based, NGF-treated PC12, GFPQ80 (AID 1614); settings: PC12 NGF-treated GFP-polyQ80 inclusion reduction;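 further: lower means fewer inclusions and 0 means no inclusions at all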
# [9] = suppressors of polyglutamine aggregation in yeast, 75Q-TubH (AID 1616); settings: S. cerevisiae 75Q-TubH polyglutamine aggregation suppression; stronger effect = higher value
# [10] = circadian clock period modulators, cell-based, LOPAC library, luminescence reporter (AID 2774; call rule not given here;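 further: values are relative to mean of DMSO wells on each plate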); settings: circadian reporter cells, at 7 µM, actives lie on both sides
# [11] = tested on: Hepatitis C virus NS3 helicase; experiment: HCV NS3 helicase inhibitors, primary screen, biochemical, fluorescence polarization, LOPAC1280 library (AID 687035; in the data active means inhibition above about 37%); settings: Purified HCV NS3 helicase, Cy5-dT15 ssDNA binding fluorescence polarization; stronger effect = higher value; concentration not given here
# [12] = Cy5 fluorescence quenching or enhancement artefacts, artefact control for HCV NS3 helicase inhibitor project, biochemical, LOPAC1280 (AID 687037; call rule not given here); settings: Cy5-DNA-NS3h complex fluorescence interference counterscreen
# [13] = differential killing of epithelial or mesenchymal cells, primary screen, imaging, PC-3E GFP, TEM4-18 mCherry, co-culture (AID 1345086;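 active means compounds killing one labelled cell type while sparing the other, by normalised counts and ratio limits, not self-fluorescent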;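 on all read-outs here: cells exposed to compound for 72 h before imaging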;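 on red/green cell ratio (normalised): normalised mesenchymal count divided by normalised epithelial count so high means epithelial killing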); settings: imaging cell counts, at 1 µM; for red/green cell ratio (normalised): actives lie on both sides, counts scaled to control wells, 1 = unselective
# [14] = tested on: Aerobactin synthetase IucA (Klebsiella pneumoniae); experiment: IucA aerobactin synthetase inhibitors, biochemical, Tocris library, absorbance (AID 1345561; call rule not given here;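 further: 100% = enzyme without compound and 0% = no enzyme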); settings: purified IucA enzyme assay, absorbance (OD) read-out; stronger effect = lower value;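 tested at 8 µM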
# [15] = growth inhibition of DIPG glioma cells, dose response, cell-based, SU-DIPG-XVII, MIPE5.0, CellTiter-Glo, qHTS (AID 1347060); settings: SU-DIPG-XVII viability, CellTiter-Glo ATP luminescence
# [16] = growth inhibition of DIPG glioma cells, dose response, cell-based, JHH-DIPG-1, MIPE4.0, CellTiter-Glo, qHTS (AID 1347062; cut-off not given, nearly all actives have AC50 up to about 27 µM); settings: JHH-DIPG-1 viability, CellTiter-Glo ATP luminescence
# [17] = growth inhibition of DIPG glioma cells, dose response, cell-based, SU-DIPG-IV, MIPE4.0, CellTiter-Glo, qHTS (AID 1347063; cut-off not given, nearly all actives have AC50 up to about 30 µM;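 further: compound exposure lasted 48 hours before the viability readout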); settings: SU-DIPG-IV viability, CellTiter-Glo ATP luminescence
# [18] = viability loss in pontine glioma line – cell-based, SU-DIPG-XXV, MIPE5.0, CellTiter-Glo, qHTS, dose response (AID 1347065); settings: CellTiter-Glo ATP luminescence;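 further: cells exposed to compound for 48 hours before ATP readout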
# [19] = SU-DIPG-VI glioma cell viability, MIPE4.0 library, CellTiter-Glo luminescence, qHTS (AID 1347066; cut-off not given, nearly all actives have AC50 up to about 30 µM;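 further: cells exposed to compound for 48 hours before readout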); settings: CellTiter-Glo ATP luminescence
# [20] = JHH-DIPG-1 glioma cell viability, MIPE5.0 library, CellTiter-Glo luminescence, qHTS (AID 1347067); settings: JHH-DIPG-1 glioma viability, CellTiter-Glo ATP luminescence;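 further: cells exposed to compound for 48 hours before readout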
# [21] = SU-DIPG-XXV glioma cell viability, MIPE5.0 library, qHTS (AID 1347068; cut-off not given, nearly all actives have IC50 up to about 30 µM;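 on IC50: cells exposed to compound for 48 hours before viability readout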)
# [22] = sensitizers of A549 cells to miR-34 induction, primary screen, imaging, A549 dox-inducible miR-34, nuclei and caspase counts (AID 1347080;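 active means compounds whose cell count with miR-34 switched on is under 0.7 times the count with it off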); settings: A549 miR-34 inducible, Hoechst nuclei count, 48 h
# [23] = phospholipid biosynthesis inhibitors in animal cells, primary screen, cell-based, LOPAC library, screen 4 (AID 1347384; call rule not given here); settings: phospholipid biosynthesis inhibition screen, at 10 µM
# [24] = molecular target: Mitogen-activated protein kinase 7 (Homo sapiens) (UniProt Q13164); experiment: ERK5 transactivation activators in reporter cells, primary screen, cell-based, HTS (AID 1508626;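 active means luciferase signal above three times the same-plate solvent-only control wells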;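 further: luciferase driven by Gal4-ERK5 fusion binding five Gal4 sites before minimal TATA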); settings: HeLa Gal4-ERK5 transactivation, 18 h, at 5 µM, stronger effect = higher value
# Chain of Mitogen-activated protein kinase 7 (Homo sapiens) (Q13164 whole entry, looked up, the tested form may be a part): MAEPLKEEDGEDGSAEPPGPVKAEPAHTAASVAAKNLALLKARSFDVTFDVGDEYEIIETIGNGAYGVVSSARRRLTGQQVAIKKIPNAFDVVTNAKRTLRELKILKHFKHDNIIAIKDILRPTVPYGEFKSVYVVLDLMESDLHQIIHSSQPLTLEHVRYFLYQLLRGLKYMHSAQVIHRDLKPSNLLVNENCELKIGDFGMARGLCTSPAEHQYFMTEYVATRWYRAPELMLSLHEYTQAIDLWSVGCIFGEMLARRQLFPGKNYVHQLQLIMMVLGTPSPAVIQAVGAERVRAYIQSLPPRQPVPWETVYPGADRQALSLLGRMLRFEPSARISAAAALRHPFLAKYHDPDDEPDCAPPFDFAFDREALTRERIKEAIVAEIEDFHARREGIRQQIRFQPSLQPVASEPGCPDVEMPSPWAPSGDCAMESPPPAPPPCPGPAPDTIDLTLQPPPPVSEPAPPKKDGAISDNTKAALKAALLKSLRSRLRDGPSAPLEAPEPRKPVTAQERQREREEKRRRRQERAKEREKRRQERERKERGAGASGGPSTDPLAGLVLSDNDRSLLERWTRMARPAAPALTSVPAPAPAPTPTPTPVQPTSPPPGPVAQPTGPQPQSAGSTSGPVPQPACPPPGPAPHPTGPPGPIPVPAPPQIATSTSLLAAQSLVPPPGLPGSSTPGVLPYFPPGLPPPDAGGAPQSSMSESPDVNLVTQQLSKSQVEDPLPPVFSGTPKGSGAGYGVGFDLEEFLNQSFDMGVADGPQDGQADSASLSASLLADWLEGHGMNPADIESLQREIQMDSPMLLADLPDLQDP
# [25] = viability rescue of complex I mutant cybrids, primary screen, cell-based, galactose medium, ATP luminescence (AID 1645843;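 active means z-score of at least 1.8 in each of two replicates, scored against plate mean and spread of sample wells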;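 further: positive z means more ATP and so rescue of galactose-driven cybrid death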); settings: complex I mutant cybrid cells, 72 h, stronger effect = higher value
# [26] = growth inhibition of DIPG glioma cells, dose response, cell-based, SU-DIPG-XIII, MIPE5.0, CellTiter-Glo, qHTS (AID 1347064; cut-off not given, nearly all actives have AC50 up to about 23 µM); settings: SU-DIPG-XIII viability, CellTiter-Glo ATP luminescence
# [27] = molecular target: NAD(+) hydrolase SARM1 (Homo sapiens) (UniProt Q6SZW1); experiment: SARM1 TIR NADase inhibitors, cell lysate, NAD-Glo luminescence (AID 1508614;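 active means compound whose remaining NAD level is above about 45 nM, limit read from the data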); settings: SAM-TIR HEK293T lysate NADase, at 1 µM, stronger effect = higher value
# Chain of NAD(+) hydrolase SARM1 (Homo sapiens) (Q6SZW1 whole entry, looked up): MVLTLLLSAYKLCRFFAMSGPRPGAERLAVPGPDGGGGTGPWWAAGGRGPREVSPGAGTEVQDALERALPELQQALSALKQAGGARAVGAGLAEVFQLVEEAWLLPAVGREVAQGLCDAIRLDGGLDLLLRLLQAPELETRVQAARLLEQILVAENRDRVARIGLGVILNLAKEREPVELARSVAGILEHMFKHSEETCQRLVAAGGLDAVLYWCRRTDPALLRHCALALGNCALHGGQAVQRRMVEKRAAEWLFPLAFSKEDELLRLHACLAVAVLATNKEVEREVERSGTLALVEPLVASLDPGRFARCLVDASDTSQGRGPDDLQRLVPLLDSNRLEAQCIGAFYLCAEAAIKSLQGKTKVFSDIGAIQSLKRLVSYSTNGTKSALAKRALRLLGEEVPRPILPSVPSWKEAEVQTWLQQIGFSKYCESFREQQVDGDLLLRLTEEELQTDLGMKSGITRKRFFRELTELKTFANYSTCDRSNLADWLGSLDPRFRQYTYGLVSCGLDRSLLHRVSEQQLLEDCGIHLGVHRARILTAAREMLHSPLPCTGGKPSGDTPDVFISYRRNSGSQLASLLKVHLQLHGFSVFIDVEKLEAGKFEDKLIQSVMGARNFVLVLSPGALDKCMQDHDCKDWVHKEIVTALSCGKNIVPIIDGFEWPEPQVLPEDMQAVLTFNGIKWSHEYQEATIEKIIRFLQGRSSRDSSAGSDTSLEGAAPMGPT
# [28] = liver-stage malaria parasite growth inhibition, primary screen, cell-based, HepG2, luciferase luminescence, HepG2 viability (AID 624349; in the data active means parasite load remaining mostly below about 12%, no sharp cut-off; inactive means mostly above about 10%;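 further: 100% = mean of DMSO negative control wells on the same plate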); settings: P. berghei liver stage in HepG2, luciferase luminescence, concentration not given here; parasite load remaining: stronger effect = lower value; viability: measured here: HepG2 viability without parasites
# [29] = growth inhibition of DIPG glioma cells, dose response, cell-based, SU-DIPG-XIII, MIPE4.0, CellTiter-Glo, qHTS (AID 1347061; cut-off not given, nearly all actives have AC50 up to about 37 µM;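 further: cells exposed to compound for 48 hours before readout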); settings: SU-DIPG-XIII viability, CellTiter-Glo ATP luminescence
# [30] = survival rescue of mitochondrial mutant cells in low glucose, primary screen, MELAS cybrids, Rieske KO mouse fibroblasts, CellTiter-Glo (AID 1508586;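 active means mean z-score across replicates of 1.96 or higher in either the MELAS or the Rieske mutant cell line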;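 further: z relative to plate mean and SD of compound and empty wells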)
# [31] = measured here: epithelial PC-3E GFP cell survival
# [32] = measured here: mesenchymal TEM4-18 mCherry cell survival
# [33] = stronger effect = lower value, cell number ratio, induced over uninduced
# [34] = measured here: relative caspase fold change +Dox/-Dox
# [35] = measured here: total cells with miR-34 induction, stronger effect = lower value
# [36] = measured here: total cells without miR-34 induction
structure (smiles),measurement,setting,value
NCCCCNCCCN,inhibition,[1],7.23%
same,score,[2],1
same,rescue above control,[3],-7.17
same,cytochrome c release ratio,[4],1.12
same,inhibition of aggregation,[5],57.8%
same,normalised LDH release,[6],0.936
same,glutamate uptake change,[7],-3.1%
same,inclusion score,[8],2
same,aggregation suppression score,[9],0.846
same,period change,[10],0.115 h (inactive)
same,inhibition,[11],-2% (inactive)
same,fluorescence ratio (interference),[12],1 (inactive)
same,red/green cell ratio (normalised),[13],0.89 (inactive)
same,normalised cell number,[13]; [31],0.98
same,normalised cell number,[13]; [32],0.87
same,remaining activity,[14],101% (inactive)
same,outcome,[15],inactive
same,outcome,[16],inactive
same,outcome,[17],inactive
same,outcome,[18],inactive
same,outcome,[19],inactive
same,outcome,[20],inactive
same,IC50,[21],1.18 nM (active)
same,fold change,[22]; [33],0.943 (inactive) and 0.936 (inactive)
same,fold change,[22]; [34],1.92 and 0.604
same,cell count,[22]; [35],9580 and 9960
same,cell count,[22]; [36],10200 and 10600
same,outcome,[23],inactive
same,luciferase signal,[24],48 AU (inactive)
same,z-score,[25],-0.635 (inactive) and -0.08 (inactive)
N#C[C@@H]1C[C@@H]2C[C@@H]2N1C(=O)[C@@H](N)C12CC3CC(CC(O)(C3)C1)C2,red/green cell ratio (normalised),[13],0.9 (inactive)
same,normalised cell number,[13]; [31],1.31
same,normalised cell number,[13]; [32],1.19
same,outcome,[15],inactive
same,outcome,[16],inactive
same,outcome,[17],inactive
same,outcome,[26],inactive
same,outcome,[18],inactive
same,outcome,[21],inactive
same,fold change,[22]; [33],0.886 (inactive)
same,fold change,[22]; [34],0.64
same,cell count,[22]; [35],8720
same,cell count,[22]; [36],9840
same,remaining NAD,[27],10 nM (inactive)
CN(C)CC[C@H](c1ccc(Cl)cc1)c1ccccn1,parasite load remaining,[28],101% (inactive) and 66.4% (inactive)
same,viability,[28],77.5% and 96.6%
same,red/green cell ratio (normalised),[13],1.35 (inactive)
same,normalised cell number,[13]; [31],0.95
same,normalised cell number,[13]; [32],1.28
same,outcome,[29],inactive
same,outcome,[16],inactive
same,outcome,[17],inactive
same,outcome,[19],inactive
same,fold change,[22]; [33],0.84 (inactive)
same,fold change,[22]; [34],2.94
same,cell count,[22]; [35],10500
same,cell count,[22]; [36],12500
same,luciferase signal,[24],80 AU (inactive)
CN1C(C(=O)Nc2ccccn2)=C(O)c2sc(Cl)cc2S1(=O)=O,red/green cell ratio (normalised),[13],0.78 (inactive)
same,normalised cell number,[13]; [31],1.13
same,normalised cell number,[13]; [32],0.88
same,outcome,[15],inactive
same,outcome,[16],inactive
same,outcome,[17],inactive
same,outcome,[18],inactive
same,outcome,[19],inactive
same,outcome,[20],inactive
same,outcome,[21],inactive
same,fold change,[22]; [33],0.905 (inactive) and 0.871 (inactive)
same,fold change,[22]; [34],0.83 and 0.817
same,cell count,[22]; [35],9030 and 7600
same,cell count,[22]; [36],9980 and 8730
same,z-score,"[30]; MELAS cybrid survival, CellTiter-Glo 48 h, stronger effect = higher value",-0.192 (inactive)
same,z-score,"[30]; Rieske KO mouse fibroblast survival, CellTiter-Glo 72 h",0.681
same,remaining NAD,[27],10 nM (inactive)
